Results filed as inconclusive are left out. Active and inactive are the calls of the source. Rule for the calls, unless noted: active = hit-call score of the fitted dose curve at least 0.9, where 1 is the maximum; inactive = score below 0.9.

Read-out in assay [1]: Monokine induced gamma interferon (MIG), CXCL9 (gene 4283)
The assay can be described thus: BSK_SAg_MIG: BioMAP Diversity Plus: SAg Assay for Monokine induced gamma interferon (MIG) Biomarker Activity (AID 2283092). The settings on record: primary human HUVEC with PBMC; actives raise or lower the signal. The gist of the method: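 ELISA readout of MIG/CXCL9; primary human umbilical vein endothelial cells co-cultured with peripheral blood mononuclear cells; 24 h post-dose; gain/loss fit vs DMSO baseline.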

A short description of assay [2]: BSK_SAg_PBMCCytotoxicity: PBMC Cytotoxicity Assessment in the BioMAP Diversity Plus: SAg Assay (AID 2283093).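 For AC50: PBMC superantigen activated with SEB plus TSST-1 one hour after compound addition.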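 Note: PBMC viability measured as Alamar Blue reduction fluorescence at 546/580 nm; fitted both ways against DMSO so a hit may be loss or gain of signal.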 The note with it: primary human HUVEC with PBMC. In a few lines: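 Human umbilical vein endothelial cells co-cultured with PBMC; PBMC (75,000/well) pre-treated with compound 1 h, then activated with SEB and TSST-1 (20 ng/mL final each) for 90 h. Alamar Blue added 6 h, fluorescence 546/580 nm; bidirectional fit versus DMSO.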

Read-out in assay [3]: Interleukin-8 (IL8), CXCL8 (gene 3576)
The assay can be described thus: BSK_SAg_IL8: BioMAP Diversity Plus: SAg Assay for Interleukin-8 (IL8) Biomarker Activity (AID 2283094). The settings on record: primary human HUVEC with PBMC; actives raise or lower the signal. The gist of the method:
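ELISA read-out of IL-8 in a primary human vascular co-culture (umbilical vein endothelium plus PBMC), taken 24 h after compound addition. Values derive from bidirectional fits against DMSO negative controls.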

Assay [4] can be described thus: BSK_SAg_Proliferation: Cell Proliferation Assessment in the BioMAP Diversity Plus: SAg Assay (AID 2283095).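 Note: relative cell number as total protein by SRB absorbance in sub-confluent culture.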 The settings on record: primary human HUVEC with PBMC. The gist of the method:
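Cells (endothelium plus PBMC, human primary) were dosed with chemical, cultured 96 h, fixed in 10% TCA and stained with 0.1% SRB. Absorbance at 560 nm gave relative protein, fitted bidirectionally relative to DMSO.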

Assay [5] is described as follows: BSK_SAg_SRB: Viability Assessment in the BioMAP Diversity Plus: SAg Assay (AID 2283096).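 Note: cells read one day after compound addition; hits may be either gain or loss of signal compared with DMSO.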 The settings on record: primary human HUVEC with PBMC. The gist of the method: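 Endothelial/PBMC primary human co-culture; compound 24 h; fix 10% TCA, stain 0.1% SRB, A560; protein content as cytotoxicity proxy; bidirectional curve fit, DMSO = baseline.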
The target of assay [6] is human AKT serine/threonine Kinase 2 (AKT2), AKT2 (gene 208) (UniProt P31751). The assay can be described thus: NVS_ENZ_hAKT2: NovaScreen (NVS) Enzymatic Assay for human AKT serine/threonine Kinase 2 (AKT2) (AID 2283141; active = hit-call score of the fitted dose curve at least 0.9, where 1 is the maximum). In a few lines:
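Cell-free fluorescence/electrophoretic mobility shift readout of recombinant human AKT2 activity, 1 h after chemical dosing. Duplicate primary screen at 25 uM, then singleton concentration-response up to 50 uM; loss of signal versus DMSO baseline.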

Assay [7] concerns the target human CYP19A1, CYP19A1 (gene 1588) (UniProt P11511). Kind of assay: NVS_ADME_hCYP19A1: NovaScreen (NVS) CYP450-related Enzyme Activity (ADME) Assay for human CYP19A1 (AID 2283098; active = hit-call score of the fitted dose curve at least 0.9, where 1 is the maximum;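 note: potency for inhibitors seen as loss of fluorescent enzyme signal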). In a few lines:
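Cell-free enzyme assay with recombinant protein and a specific fluorogenic substrate, read by fluorescence intensity 0.5 h after dosing. Primary screen ran in duplicate at 10 uM; actives were retested in concentration series. Loss of signal versus acetonitrile baseline.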

For assay [8], the target named is human CYP2B6, CYP2B6 (gene 1555) (UniProt P20813). Kind of assay: NVS_ADME_hCYP2B6: NovaScreen (NVS) CYP450-related Enzyme Activity (ADME) Assay for human CYP2B6 (AID 2283101; active = hit-call score of the fitted dose curve at least 0.9, where 1 is the maximum). In a few lines: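 Fluorescence-based enzyme activity of recombinant human CYP2B6, measured 1 h post-dose against acetonitrile vehicle baseline. Screened at a single concentration of 10 uM in duplicate before concentration-response follow-up.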

The target in assay [9] is human CYP1A2, CYP1A2 (gene 1544) (UniProt P05177). The assay can be described thus: NVS_ADME_hCYP1A2: NovaScreen (NVS) CYP450-related Enzyme Activity (ADME) Assay for human CYP1A2 (AID 2283102; active = hit-call score of the fitted dose curve at least 0.9, where 1 is the maximum;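 for AC50: potency for inhibition since loss of fluorescence marks reduced CYP1A2 activity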). In a few lines:
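Enzyme activity of insect-cell-expressed human CYP1A2 measured by fluorescence 0.5 h after compound addition, relative to acetonitrile. Compounds first tested in duplicate at 10 uM, actives followed up in concentration series.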

In assay [10] the target is human CYP2D6, CYP2D6 (gene 1565) (UniProt P10635). The assay can be described thus: NVS_ADME_hCYP2D6: NovaScreen (NVS) CYP450-related Enzyme Activity (ADME) Assay for human CYP2D6 (AID 2283107; active = hit-call score of the fitted dose curve at least 0.9, where 1 is the maximum). In a few lines: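 Fluorescence readout of recombinant CYP2D6 (insect-cell derived) activity after 1 h incubation with test chemical. Acetonitrile served as baseline, loss-of-signal direction. Single-concentration duplicate screening at 10 uM preceded concentration-response retesting.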

The target of assay [11] is human CYP2C9, CYP2C9 (gene 1559) (UniProt P11712). The assay can be described thus: NVS_ADME_hCYP2C9: NovaScreen (NVS) CYP450-related Enzyme Activity (ADME) Assay for human CYP2C9 (AID 2283108; active = hit-call score of the fitted dose curve at least 0.9, where 1 is the maximum). The gist of the method:
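Cell-free assay of recombinant human CYP2C9 produced in Sf9 cells, with enzyme activity read by fluorescence intensity 0.75 h after compound addition. Loss of signal versus an acetonitrile negative control indicates inhibition. Primary screen used 10 uM in duplicate; actives were retested in concentration series.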

Assay [12] has as its target Cytochrome P450 2C19 (Homo sapiens) (UniProt P33261). Kind of assay: NVS_ADME_hCYP2C19: NovaScreen (NVS) CYP450-related Enzyme Activity (ADME) Assay for human CYP2C19 (AID 2283113; active = hit-call score of the fitted dose curve at least 0.9, where 1 is the maximum;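 note: potency for inhibition seen as loss of fluorescent signal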). The gist of the method:
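Compounds first screened in duplicate at 10 uM, then confirmed in concentration series. Insect-cell-expressed human CYP2C19 turned over a fluorogenic substrate, and fluorescence was read after 1 h. Inhibition taken as signal loss relative to acetonitrile.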

The target in assay [13] is human Beta-secretase (BACE), BACE1 (gene 23621) (UniProt P56817). Kind of assay: NVS_ENZ_hBACE: NovaScreen (NVS) Enzymatic Assay for human Beta-secretase (BACE) (AID 2283140; active = hit-call score of the fitted dose curve at least 0.9, where 1 is the maximum;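 note: hits are inhibitors that reduce fluorescent substrate signal versus DMSO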). The gist of the method: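 Compounds were first tested in duplicate at 25 uM, then actives in concentration series, against recombinant BACE1 from SF9 cells. Enzyme activity was measured by fluorescence intensity 1 hour after dosing, with DMSO as negative control.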

The target in assay [14] is human AKT serine/threonine Kinase 1 (AKT1), AKT1 (gene 207) (UniProt P31749). Kind of assay: NVS_ENZ_hAKT1: NovaScreen (NVS) Enzymatic Assay for human AKT serine/threonine Kinase 1 (AKT1) (AID 2283138; active = hit-call score of the fitted dose curve at least 0.9, where 1 is the maximum). The gist of the method: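 Recombinant AKT1, specific substrate, cell-free; 1 h; fluorescence intensity/electrophoretic mobility shift. Duplicate single-point 25 uM, then singleton CRC max 50 uM. DMSO = negative control/baseline; signal loss = inhibition.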

For assay [15], the target named is human Caspase 5 (CASP5), CASP5 (gene 838) (UniProt P51878). Kind of assay: NVS_ENZ_hCASP5: NovaScreen (NVS) Enzymatic Assay for human Caspase 5 (CASP5) (AID 2283137; active = hit-call score of the fitted dose curve at least 0.9, where 1 is the maximum). The gist of the method:
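E. coli-derived enzyme, cell-free, 2 h incubation, fluorescence intensity. 25 uM duplicate single-point; hits → concentration series to 50 uM. DMSO baseline, positive/negative controls on every plate.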

Assay [16] addresses human CYP2A6, CYP2A6 (gene 1548) (UniProt P11509). The assay can be described thus: NVS_ADME_hCYP2A6: NovaScreen (NVS) CYP450-related Enzyme Activity (ADME) Assay for human CYP2A6 (AID 2283099; active = hit-call score of the fitted dose curve at least 0.9, where 1 is the maximum). The gist of the method:
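Compounds screened at 10 uM (duplicate) and, if active, titrated to a 20 uM top concentration against insect-cell-expressed CYP2A6. Loss of fluorescent product signal after 0.5 h, relative to acetonitrile baseline, indicates inhibition.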

Assay [17] has as its target Cytochrome P450 3A4 (Homo sapiens) (UniProt P08684). The assay can be described thus: NVS_ADME_hCYP3A4: NovaScreen (NVS) CYP450-related Enzyme Activity (ADME) Assay for human CYP3A4 (AID 2283110; active = hit-call score of the fitted dose curve at least 0.9, where 1 is the maximum). The gist of the method: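 Cell-free assay using insect-cell-expressed human CYP3A4 with a fluorogenic substrate; fluorescence intensity was read 0.33 hour after dosing. Loss of signal relative to acetonitrile vehicle indicated inhibition. Primary single-concentration screen at 10 uM, in duplicate, then concentration series.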

For assay [18], the target named is human Acid Phosphatase 1 (ACP1), ACP1 (gene 52) (UniProt P24666). Kind of assay: NVS_ENZ_hACP1: NovaScreen (NVS) Enzymatic Assay for human Acid Phosphatase 1 (ACP1) (AID 2283136; active = hit-call score of the fitted dose curve at least 0.9, where 1 is the maximum). The gist of the method:
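Recombinant enzyme expressed in Sf9 cells, tested cell-free; activity read by fluorescence with electrophoretic mobility shift separation of substrate and product, 1.5 h after dosing. Primary screen in duplicate at 25 uM, actives then run in concentration series; loss of signal versus DMSO.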

The target of assay [19] is human CYP1A1, CYP1A1 (gene 1543) (UniProt P04798). The assay can be described thus: NVS_ADME_hCYP1A1: NovaScreen (NVS) CYP450-related Enzyme Activity (ADME) Assay for human CYP1A1 (AID 2283100; active = hit-call score of the fitted dose curve at least 0.9, where 1 is the maximum). In a few lines: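 Chemicals were first tested in duplicate at 10 uM, and those passing a 30% inhibition threshold were rerun as concentration series topping at 20 uM. Fluorescence read-out of recombinant enzyme turnover after 1 h, relative to acetonitrile.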

human CYP2C9, CYP2C9 (gene 1559), sequence (P11712 whole entry, looked up): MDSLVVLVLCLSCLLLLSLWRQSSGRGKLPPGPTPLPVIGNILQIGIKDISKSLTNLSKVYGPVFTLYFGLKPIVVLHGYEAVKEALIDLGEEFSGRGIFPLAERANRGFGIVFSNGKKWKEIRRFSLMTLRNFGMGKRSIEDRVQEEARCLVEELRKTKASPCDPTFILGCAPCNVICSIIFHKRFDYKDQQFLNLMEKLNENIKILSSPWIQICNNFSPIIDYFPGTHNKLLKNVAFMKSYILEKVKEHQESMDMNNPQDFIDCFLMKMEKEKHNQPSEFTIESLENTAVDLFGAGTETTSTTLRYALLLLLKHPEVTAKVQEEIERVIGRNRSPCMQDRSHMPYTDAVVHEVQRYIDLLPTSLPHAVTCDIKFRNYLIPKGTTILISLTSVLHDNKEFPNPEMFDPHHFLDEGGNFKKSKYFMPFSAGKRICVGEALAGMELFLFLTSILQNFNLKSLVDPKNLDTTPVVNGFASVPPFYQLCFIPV
human Beta-secretase (BACE), BACE1 (gene 23621), sequence (P56817 whole entry, looked up): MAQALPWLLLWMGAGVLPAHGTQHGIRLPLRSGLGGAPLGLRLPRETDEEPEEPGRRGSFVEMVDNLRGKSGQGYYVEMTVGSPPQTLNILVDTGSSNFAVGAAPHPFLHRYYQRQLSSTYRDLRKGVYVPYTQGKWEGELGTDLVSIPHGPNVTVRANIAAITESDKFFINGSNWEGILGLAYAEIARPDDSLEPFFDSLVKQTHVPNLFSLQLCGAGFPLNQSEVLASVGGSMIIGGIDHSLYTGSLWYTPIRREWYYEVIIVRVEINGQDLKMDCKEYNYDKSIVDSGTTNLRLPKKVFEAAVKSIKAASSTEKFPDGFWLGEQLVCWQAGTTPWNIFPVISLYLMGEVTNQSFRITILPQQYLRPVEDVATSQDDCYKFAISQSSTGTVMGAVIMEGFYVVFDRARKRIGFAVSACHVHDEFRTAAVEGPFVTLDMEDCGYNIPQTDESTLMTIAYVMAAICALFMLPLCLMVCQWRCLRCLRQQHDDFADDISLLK
human CYP1A2, CYP1A2 (gene 1544), sequence (P05177 whole entry, looked up): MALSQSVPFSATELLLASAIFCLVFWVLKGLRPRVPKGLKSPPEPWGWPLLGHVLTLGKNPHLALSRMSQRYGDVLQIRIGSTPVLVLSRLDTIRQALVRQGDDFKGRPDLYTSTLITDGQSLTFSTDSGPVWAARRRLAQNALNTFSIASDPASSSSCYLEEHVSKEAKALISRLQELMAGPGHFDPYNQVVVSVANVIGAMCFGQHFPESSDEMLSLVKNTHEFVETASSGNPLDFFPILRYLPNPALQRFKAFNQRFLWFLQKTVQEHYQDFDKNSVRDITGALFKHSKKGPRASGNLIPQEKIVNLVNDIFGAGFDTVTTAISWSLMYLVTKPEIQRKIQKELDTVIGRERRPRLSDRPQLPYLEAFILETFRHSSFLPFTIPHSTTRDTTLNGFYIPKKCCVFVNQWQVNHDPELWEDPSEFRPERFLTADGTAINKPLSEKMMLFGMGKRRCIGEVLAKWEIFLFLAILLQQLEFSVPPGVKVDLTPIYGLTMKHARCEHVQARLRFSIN
human CYP2B6, CYP2B6 (gene 1555), sequence (P20813 whole entry, looked up): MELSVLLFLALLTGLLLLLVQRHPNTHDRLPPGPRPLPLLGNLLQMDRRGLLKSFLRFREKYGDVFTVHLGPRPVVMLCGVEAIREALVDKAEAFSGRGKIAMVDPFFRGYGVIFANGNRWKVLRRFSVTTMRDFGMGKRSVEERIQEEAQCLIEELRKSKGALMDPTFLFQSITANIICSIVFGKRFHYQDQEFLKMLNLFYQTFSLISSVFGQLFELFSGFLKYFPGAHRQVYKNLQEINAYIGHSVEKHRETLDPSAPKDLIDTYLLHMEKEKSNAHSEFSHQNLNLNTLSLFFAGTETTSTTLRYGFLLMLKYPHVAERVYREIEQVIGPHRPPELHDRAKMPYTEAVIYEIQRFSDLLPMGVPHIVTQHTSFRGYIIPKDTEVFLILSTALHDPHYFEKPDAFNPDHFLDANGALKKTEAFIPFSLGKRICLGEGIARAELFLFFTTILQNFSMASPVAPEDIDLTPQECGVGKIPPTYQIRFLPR
human CYP2D6, CYP2D6 (gene 1565), sequence (P10635 whole entry, looked up): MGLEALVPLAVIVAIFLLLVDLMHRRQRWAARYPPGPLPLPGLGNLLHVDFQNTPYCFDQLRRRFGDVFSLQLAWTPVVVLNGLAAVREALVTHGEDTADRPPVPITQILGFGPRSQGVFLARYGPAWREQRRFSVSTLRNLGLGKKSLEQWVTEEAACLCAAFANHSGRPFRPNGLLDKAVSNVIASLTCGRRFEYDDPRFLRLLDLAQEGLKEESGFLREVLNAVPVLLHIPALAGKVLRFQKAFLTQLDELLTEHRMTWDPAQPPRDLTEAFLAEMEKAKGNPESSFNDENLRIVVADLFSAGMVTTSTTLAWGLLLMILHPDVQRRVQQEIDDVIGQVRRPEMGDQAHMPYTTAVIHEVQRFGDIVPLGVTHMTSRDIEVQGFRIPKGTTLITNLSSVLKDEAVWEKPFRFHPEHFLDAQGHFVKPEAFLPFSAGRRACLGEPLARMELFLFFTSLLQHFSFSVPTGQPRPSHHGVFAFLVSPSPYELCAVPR
human Caspase 5 (CASP5), CASP5 (gene 838), sequence (P51878 whole entry, looked up): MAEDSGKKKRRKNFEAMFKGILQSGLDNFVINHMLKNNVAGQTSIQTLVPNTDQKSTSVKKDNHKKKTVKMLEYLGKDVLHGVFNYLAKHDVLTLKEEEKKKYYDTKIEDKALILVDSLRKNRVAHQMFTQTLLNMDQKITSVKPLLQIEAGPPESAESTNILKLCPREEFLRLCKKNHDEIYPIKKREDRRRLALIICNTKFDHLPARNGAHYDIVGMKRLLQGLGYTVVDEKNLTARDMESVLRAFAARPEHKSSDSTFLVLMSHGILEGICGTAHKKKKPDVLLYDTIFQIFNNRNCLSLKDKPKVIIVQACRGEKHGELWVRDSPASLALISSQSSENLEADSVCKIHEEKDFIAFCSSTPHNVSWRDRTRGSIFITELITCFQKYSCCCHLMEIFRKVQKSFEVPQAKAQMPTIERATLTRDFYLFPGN
Cytochrome P450 3A4 (Homo sapiens), sequence (P08684 whole entry, looked up): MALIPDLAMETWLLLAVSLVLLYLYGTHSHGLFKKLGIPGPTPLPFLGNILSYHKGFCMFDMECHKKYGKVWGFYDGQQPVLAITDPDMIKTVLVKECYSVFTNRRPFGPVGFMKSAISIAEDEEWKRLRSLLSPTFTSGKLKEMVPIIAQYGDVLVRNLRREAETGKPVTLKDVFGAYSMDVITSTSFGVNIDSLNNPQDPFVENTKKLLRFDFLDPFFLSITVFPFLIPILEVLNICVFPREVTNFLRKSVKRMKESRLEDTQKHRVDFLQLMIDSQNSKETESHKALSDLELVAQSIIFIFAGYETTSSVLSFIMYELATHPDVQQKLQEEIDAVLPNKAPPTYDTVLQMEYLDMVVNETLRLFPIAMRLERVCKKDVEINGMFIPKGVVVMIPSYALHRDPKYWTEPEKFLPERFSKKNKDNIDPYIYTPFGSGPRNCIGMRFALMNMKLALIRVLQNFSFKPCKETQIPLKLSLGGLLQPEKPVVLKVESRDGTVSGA
human CYP2A6, CYP2A6 (gene 1548), sequence (P11509 whole entry, looked up): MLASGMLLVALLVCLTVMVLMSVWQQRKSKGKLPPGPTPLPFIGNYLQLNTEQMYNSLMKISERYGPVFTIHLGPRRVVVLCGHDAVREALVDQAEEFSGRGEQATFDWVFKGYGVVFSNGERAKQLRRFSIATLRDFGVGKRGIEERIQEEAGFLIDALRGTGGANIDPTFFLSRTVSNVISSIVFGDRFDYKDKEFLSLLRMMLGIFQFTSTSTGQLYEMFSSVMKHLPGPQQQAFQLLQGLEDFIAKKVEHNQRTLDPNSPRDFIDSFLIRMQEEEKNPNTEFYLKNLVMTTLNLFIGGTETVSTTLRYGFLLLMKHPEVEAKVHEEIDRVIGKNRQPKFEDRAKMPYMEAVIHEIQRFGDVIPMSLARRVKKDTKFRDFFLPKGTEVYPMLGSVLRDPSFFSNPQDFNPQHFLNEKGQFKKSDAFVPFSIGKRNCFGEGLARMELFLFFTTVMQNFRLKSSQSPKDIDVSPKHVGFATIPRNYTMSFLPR
human Acid Phosphatase 1 (ACP1), ACP1 (gene 52), sequence (P24666 whole entry, looked up): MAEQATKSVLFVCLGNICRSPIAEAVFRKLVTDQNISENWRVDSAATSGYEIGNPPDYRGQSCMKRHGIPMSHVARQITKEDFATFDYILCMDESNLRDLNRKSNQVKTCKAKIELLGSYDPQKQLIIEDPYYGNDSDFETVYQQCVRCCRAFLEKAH
human AKT serine/threonine Kinase 2 (AKT2), AKT2 (gene 208), sequence (P31751 whole entry, looked up): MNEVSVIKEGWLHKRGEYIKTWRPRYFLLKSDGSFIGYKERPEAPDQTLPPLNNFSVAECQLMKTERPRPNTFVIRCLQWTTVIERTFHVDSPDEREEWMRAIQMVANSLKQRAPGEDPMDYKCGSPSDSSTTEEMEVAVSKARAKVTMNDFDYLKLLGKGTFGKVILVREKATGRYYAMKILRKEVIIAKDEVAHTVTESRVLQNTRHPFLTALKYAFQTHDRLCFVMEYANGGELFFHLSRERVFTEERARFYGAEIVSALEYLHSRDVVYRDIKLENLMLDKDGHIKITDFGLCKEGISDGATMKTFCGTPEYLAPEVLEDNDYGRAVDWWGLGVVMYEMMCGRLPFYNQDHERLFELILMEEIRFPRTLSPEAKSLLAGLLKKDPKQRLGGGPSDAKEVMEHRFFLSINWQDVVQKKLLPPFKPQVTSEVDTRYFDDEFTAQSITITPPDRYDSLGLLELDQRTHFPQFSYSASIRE

Regarding `CC(C)CCCCCCCOC(=O)CCCCC(=O)OCCCCCCCC(C)C`, the result in assay [1], in [2], in assay [3], in [4], in [5] and in assay [6] was inactive.

Take `CCCCCCc1ccc(O)cc1O`: the AC50 in [1] is 36.8 µM (active); in assay [2] it was 33.1 µM (active); in assay [3] it was 24.4 µM (active); in [4] it was 31 µM (active); in assay [7], 4.09 µM (active); in assay [8] it was 4.64 µM (active). Also, the concentration at half-maximal activity (AC50) in assay [10] was 8.17 µM (active); in [11], 10 µM (active); in [12], 4.91 µM (active). For the same molecule, the molecule was classed as inactive in [9] and in assay [13].

For `CCOCCOCCOCCO`, the result in [1], in assay [2], in assay [3], in [4], in assay [5] and in assay [14] was inactive.

For the molecule `O=c1[nH]c2ccc(S(=O)CCN3CCC(Cc4ccc(F)cc4)CC3)cc2o1` (stereo unspecified), the result in assay [1], in [2], in assay [3], in assay [4] and in assay [5] was inactive. Also, the AC50 in assay [10] was 1.3 µM (active).

Take `O=C(CCCCCCCCc1cccnc1)N1CCC(C=C(c2ccccc2)c2ccccc2)CC1`: the AC50 is 10.3 µM (active) in assay [2], 6.46 µM (active) in assay [3], 6.21 µM (active) in [4] and 12.7 µM (active) in [5].

As to `O=C(OC[C@H]1O[C@@H](OC(=O)c2cc(O)c(O)c(OC(=O)c3cc(O)c(O)c(O)c3)c2)[C@H](OC(=O)c2cc(O)c(O)c(OC(=O)c3cc(O)c(O)c(O)c3)c2)[C@@H](OC(=O)c2cc(O)c(O)c(OC(=O)c3cc(O)c(O)c(O)c3)c2)[C@@H]1OC(=O)c1cc(O)c(O)c(OC(=O)c2cc(O)c(O)c(O)c2)c1)c1cc(O)c(O)c(OC(=O)c2cc(O)c(O)c(O)c2)c1`, the outcome in assay [1] and in assay [2] was inactive. Besides, the AC50 was 10.2 µM (active) in assay [3]; 6.18 µM (active) in [4]; 9.72 µM (active) in assay [5]; 2.01 µM (active) in [9]; 3.05 µM (active) in assay [11]; 2.34 µM (active) in [12]. For the same molecule, the AC50 was 0.136 µM (active) in assay [15] and 3.11 µM (active) in assay [13].

Turning to `O=P(OC(CCl)CCl)(OC(CCl)CCl)OC(CCl)CCl`, the result in assay [1], in assay [2], in [5], in assay [16], in assay [11] and in [18] was inactive. The outcome in assay [15] was inactive. The AC50 in [3] is 20 µM (active); in assay [4], 25.3 µM (active); in assay [8], 6.54 µM (active); in assay [17] it was 6.65 µM (active); in [12] it was 6.38 µM (active); in assay [13], 8.73 µM (active).

As for `CC(C)(O)c1coc(S(=O)(=O)NC(=O)Nc2c3c(cc4c2CCC4)CCC3)c1`, the outcome in assay [1], in assay [2], in assay [3], in assay [4], in [5] and in assay [19] was inactive. Further, the AC50 is 6.39 µM (active) in assay [8], 16 µM (active) in [9], 13.4 µM (active) in assay [11] and 10 µM (active) in [12].

As usually defined, the AC50 is the midpoint of the concentration-response curve, whichever way the signal moves.

The values are drawn from PubChem BioAssay (EPA / NIEHS).
